The values below come from PubChem BioAssay.

The structures appear in SMILES notation. Values joined by “and” are separate entries in the source; they are usually repeats but may differ in a detail not shown here. Equal entries are not always repeated.

This assay can be described thus: sensitizers of A549 cells to miR-34 induction, primary screen, imaging, A549 dox-inducible miR-34, nuclei and caspase counts (AID 1347080). Also: test concentration not given here. The settings on record: A549 miR-34 inducible, Hoechst nuclei count, 48 h; measured here: total cells with miR-34 induction; stronger effect = lower value.
Turning to `CCC(C)C(=O)OC1CC(O)C=C2C=CC(C)C(CCC(O)CC(O)CC(=O)O)[C@H]21` (stereo partly specified), the cell count is 7720.
Regarding `O=[N+]([O-])c1cn2c(n1)OCC(OCc1ccc(OC(F)(F)F)cc1)C2` (stereo unspecified), the cell count came out at 6600.
With `CC1OC(O)C(O)C(O)C1O` (stereo unspecified) the figure was 7230; with `CC1CC(=O)NN=C1c1ccc(NN=C(C#N)C#N)cc1` (stereo unspecified), 8280.
As to `O=c1ncccn1C1OC(CO)C(O)C1O` (stereo unspecified), the cell count worked out at 8580.
With `Cc1nc(Nc2n[nH]c3c2CN(C(=O)NC(CN(C)C)c2ccccc2)C3(C)C)c2sccc2n1` (stereo unspecified) the figure was 1510; with `C=C1C(=O)OC2C=C(C)CCC=C(C)CCC12` (stereo unspecified), 7130.
With `CCOC(=O)c1ccc(N2NC(=O)C(=Cc3ccc([N+](=O)[O-])o3)C2=O)cc1` the figure was 7420; with `CC(C=CC1=C(C)CCCC1(C)C)=CC=CC(C)=CC(=O)O`, 6860 and 8040.
Regarding `COc1ccc(CCc2nc3cc(-c4c(C)noc4C)ccc3n2CC(C)N2CCOCC2)cc1Cl` (stereo unspecified), the cell count amounted to 7240.
With `O=C(CCCS)NC1CCN(C(=O)COc2ccc(Cl)cc2Cl)CC1` the figure was 7910.
